Laboratory results published in PubChem BioAssay (NCATS).
Results filed as inconclusive are left out. Unmarked numbers belong to inactive results. Calls come from the whole dose curve.

Assay: qHTS assay for small molecule disruptors of the mitochondrial membrane potential - 1 hr assay (AID 651754); note: nearly all actives have a fitted effect of over 35% in size
Conditions: series mostly up to 92.2 µM; ratio change, negative = depolarisation: at the top concentration
Description: National Center for Advancing Translational Sciences [NCATS]
NIH Chemical Genomics Center [NCGC]
National Institutes of Environmental Health Sciences [NIEHS]
National Toxicology Program [NTP]
Mitochondrial membrane potential (MMP), one of the parameters for mitochondrial function, is generated by mitochondrial electron transport chain that creates an electrochemical gradient by a series of redox reactions. This gradient drives the synthesis of ATP, a crucial molecule for various cellular processes. Measuring MMP in living cells is commonly used to assess the effect of chemicals on mitochondrial function. […] The dye accumulates in the mitochondria of healthy cells as aggregates, with red fluorescence. The mitochondrial potential collapses and the dye can no longer accumulate in the mitochondria and remains in the cytoplasm in monomers, with green fluorescence.
2,000 HepG2 cells in 5 uL/well were dispensed into black, clear-bottom 1536-well plates using a Multidrop Combi (Thermo Scientific) dispenser. The assay plates were incubated overnight at 37C to allow cells to attach to the wells, followed by the transfer of 23 nL compound or DMSO vehicle by a pin tool (Kalypsys). The plates were incubated for 1 hr at 37C and 5% CO2, followed by the addition of 5 uL of 2X Mito-MPS dye (BD Biosciences) into each well using Flying Reagent Dispenser (Aurora Discovery) and then following 30 min incubation at 37C. Fluorescence intensity (490nm excitation and 535nm emission for monomers; and 540nm excitation and 590nm emissions for aggregates) was measured using an Envision plate reader.
% is set by controls: 0 for no effect and ±100 for the full control effect.

| SMILES | ratio change, negative = depolarisation [%] |
| --- | --- |
| CC(=O)Nc1ccc(C)cc1 | 1.6 |
| OC(CCl)CCl | 5.04 |
| C=CCCCCCC | 3.43 |
| CC(=O)OCc1ccco1 | 1.54 |
| O=C(O)c1ccccc1[N+](=O)[O-] | 6.06 |
| O=C1NC(=O)c2cc([N+](=O)[O-])ccc21 | -2.45 |
| CN(C)c1cccc(O)c1 | -0.231 |
| C/C=C1\CC2C=CC1C2 (stereo not given) | 3.78 |
| CCC(O)C(C)(C)C (stereo not given) | 4.11 |
| CCNS(=O)(=O)c1ccc(C)cc1 | 0.149 |
| CCC(C)(C)C(=O)O | -2.42 |
| O=C(O)c1ccc(CO)o1 | 5.79 |
| Cc1cc([N+](=O)[O-])ccc1N | -20 |
| COc1cccc(N)c1 | 0.143 |
| CC(C)N=C=NC(C)C | -0.879 |
| O=C(O)CNC(=O)c1ccc([N+](=O)[O-])cc1 | -0.212 |
| Nc1ccccc1[N+](=O)[O-] | 1.87 |
| Nc1nc2ccccc2[nH]1 | -7.77 |
| Cc1ccccc1C=O | 0.89 |
| C=Cc1ccc(C=C)cc1 | 2.96 |

| SMILES | ratio change, negative = depolarisation [%] |
| --- | --- |
| CCOC(C)(C)C | 1.19 |
| Nc1cc(Cl)c(N)c(Cl)c1 | -10.8 |
| Nc1cccc2c(=O)[nH][nH]c(=O)c12 | 4.29 |
| C[C@@H]1CC2(OC[C@]3(C)O[C@H]23)O[C@H]2C[C@@]3(C)[C@@H]4CC[C@H]5C(C)(C)C(O[C@@H]6OC[C@@H](O)[C@H](O)[C@H]6O)CC[C@@]56C[C@@]46CC[C@]3(C)[C@@H]12 (stereo not given in full) | -2.82 |
| Oc1c(Cl)ccc(Cl)c1Cl | -19.7 |
| Cc1cccc([N+](=O)[O-])c1C(=O)O | 4.44 |
| CC(C=O)Cc1ccc(C(C)(C)C)cc1 (stereo not given) | 2.99 |
| NC=O | 0.924 |
| CCc1ccccc1 | -1.45 |
| Cc1ccc(C#N)cc1 | 2.41 |
| CC(C)(O)C(=O)O | 3.43 |
| Cc1ccc(Cl)cc1 | 4.99 |
| O=C(O)c1ccccc1Cl | 3.16 |
| C=C(C)C(=O)OC | -4.6 |
| Cc1nc2ccc(Cl)cc2[nH]1 | -11.4 |
| CCCCOCCOCCOCCCC | -2.83 |
| Nc1nc(-c2ccccc2)cs1 | 2.5 |
| O=C1OC(=O)c2cc([N+](=O)[O-])ccc21 | -0.441 |
| NC(=S)NNC(N)=S | -3.14 |
| O=Cc1ccc(C(=O)O)cc1 | -19.7 |
